Source: PubChem BioAssay
PLK1 PBD inh – qHTS for Inhibitors of PLK1-PDB (polo-like kinase 1 - polo-box domain): Primary Screen. 2.8% of 360,000 active. Serine/threonine-protein kinase PLK1 (Homo sapiens), P53350. Potency, µM, for the others: max response, negative = inhibition, most hits filed as inhibitors. Plk1 PBD binding of FITC phosphopeptide, fluorescence polarization; note: potency is the fitted concentration of half-maximal effect; series mostly up to about 57 µM; nearly all actives have a fitted effect of over 65% in size
USP2a block – qHTS Assay for Inhibitors of Ubiquitin-specific Protease USP2a Using CHOP2 as the Reporter; Ubiquitin carboxyl-terminal hydrolase 2 (Homo sapiens), O75604; 0.01% of 330,000 active; USP2 core, Ub-CHOP2 coupled fluorogenic reporter, 485/531; Potency, µM (titrated, usually from 38.3 µM), inactives show at the top dose activity change, negative = inhibition, actives largely listed as inhibitors; AID 463254, 2010;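 note: potency is the fitted concentration of half-maximal effect; plate controls were DMSO wells for no effect and full inhibition by NEM control for full effect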
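USP2 core (10nM final) preincubated 30min RT with compound in 20mM Tris-HCl pH 8.0, 2mM CaCl2, 2mM beta-mercaptoethanol, 0.05% CHAPS; 25nM Ub-CHOP2 plus 25nM reporter substrate added, fluorescence (Ex485/Em531) read after 60min.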
PI5P4K alpha inh – qHTS for Inhibitors of phosphatidylinositol 5-phosphate 4-kinase (PI5P4K); Phosphatidylinositol 5-phosphate 4-kinase type-2 alpha (Homo sapiens), P48426; PI5P4Kalpha enzyme, ADP-Glo luminescence, 60 min; active compounds read low; 1.2% of 330,000 active; max response, %; active = max response of -50% or lower; inconclusive = between -30% and -50%; inactive = -30% or higher; note: value at the top dose of about 77 µM
Target sequence (P48426 whole entry, looked up): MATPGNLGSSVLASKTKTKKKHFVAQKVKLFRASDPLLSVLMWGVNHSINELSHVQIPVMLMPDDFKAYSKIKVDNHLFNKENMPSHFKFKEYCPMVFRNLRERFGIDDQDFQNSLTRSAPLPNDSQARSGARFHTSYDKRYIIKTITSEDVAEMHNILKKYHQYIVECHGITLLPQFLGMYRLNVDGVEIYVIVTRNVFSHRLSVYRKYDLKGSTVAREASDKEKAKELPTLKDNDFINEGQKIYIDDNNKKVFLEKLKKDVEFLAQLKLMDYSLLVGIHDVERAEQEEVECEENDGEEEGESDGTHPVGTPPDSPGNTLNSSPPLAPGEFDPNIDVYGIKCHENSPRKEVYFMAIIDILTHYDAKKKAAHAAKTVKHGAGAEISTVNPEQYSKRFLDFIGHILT
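Quantitative HTS of the MLSMR library against PI5P4Kalpha with substrate. ATP added last at 5 microM final; room temperature, 60 minutes. Remaining ATP depleted, ADP converted and read as luminescence.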
USP1-UAF1 inh – Inhibitors of USP1/UAF1: Primary Screen; AID 743255, 2014; 0.23% of 390,000 active; recombinant USP1/UAF1, Ub-Rhodamine cleavage fluorescence; Ubiquitin carboxyl-terminal hydrolase 1 (Homo sapiens), O94782; Potency, µM (highest dose often 57.1 µM), inactives show top-dose activity change, negative = inhibition, most hits filed as inhibitors; note: potency is the fitted concentration of half-maximal effect; nearly all actives have a fitted effect of over 60% in size
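Step one: compound is pinned into 1nM USP1/UAF1 in HEPES pH 7.8 buffer with TCEP. Step two: 15 min room-temperature incubation. Step three: Ub-Rho (150nM final) starts cleavage, tracked by fluorescence over six one-minute reads.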
WRN helicase inh – qHTS for Inhibitors of WRN Helicase; Bifunctional 3'-5' exonuclease/ATP-dependent helicase WRN (Homo sapiens), Q14191; WRN helicase unwinding, fluorescent forked duplex, kinetic; Potency, µM (highest dose often 114 µM), for inactives: top-dose activity change, negative = inhibition, most hits filed as inhibitors; 0.46% of 360,000 active; note: potency is the fitted concentration of half-maximal effect; nearly all actives have a fitted effect of over 55% in size
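Fluorescence dequenching readout, ex 525 nm/em 598 nm, kinetic mode: forked duplex DNA (100 nM final) with adjacent fluorophore and quencher unwound by WRN (20 nM final) with 2 mM ATP. Compound preincubation 15 min, room temperature.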
Active calls of the source: *; [ ] = dose if it differs, or a comment. This is a sample that favours compounds with a hit; in the whole collection about 3.3% have one here. Unless noted, calls come from the whole dose curve; as a rule, active = well fitted curve in the direction sought with a large enough effect; inconclusive = small, poorly fitted or top-dose-only effect, or another doubt; inactive = no such curve, though single readings can be large; an effect the other way counts as inactive or inconclusive. Unless noted, % is set by controls: 0 for no effect and ±100 for the full control effect.

For O=C(Nc1ccc(Br)cc1)c1ccc(-n2cnnn2)cc1 the results were PLK1 PBD inh -2%, USP2a block 3%, PI5P4K alpha inh 3, USP1-UAF1 inh inconclusive and WRN helicase inh 6%.
Screening O=C(NC(=S)N(Cc1ccccc1)c1ccccn1)C1CC1 returned PLK1 PBD inh 21µM*, USP2a block 8%, PI5P4K alpha inh -1, USP1-UAF1 inh -7% and WRN helicase inh -2%.
`CC(C)c1ccc(C2N=C(N)Nc3nc4ccccc4n32)cc1` (centres undefined) gave USP1-UAF1 inh -24%.
COCCCNC(=O)CN1C(=O)c2cccnc2Sc2ccccc21 was read as USP1-UAF1 inh -6%.
For COc1ccc(NC(=O)c2ccccc2NS(=O)(=O)c2ccc(C)cc2)c([N+](=O)[O-])c1 the results were PLK1 PBD inh 4%, USP2a block 2%, PI5P4K alpha inh -2, USP1-UAF1 inh -14% and WRN helicase inh -4%.
For Cc1ccc(N2C(=O)c3ccc(C(=O)O)cc3C2=O)cc1C the results were PLK1 PBD inh -3%, USP2a block 1%, USP1-UAF1 inh -13% and WRN helicase inh 6%.
For CCOc1ccccc1C(=O)NCC(=O)NNC(=O)c1cccc(S(=O)(=O)Nc2ccc(OC)cc2)c1 the results were PLK1 PBD inh -12%, USP2a block 1%, PI5P4K alpha inh -2, USP1-UAF1 inh -7% and WRN helicase inh -7%.
NS(=O)(=O)c1cccc(NC(=O)c2cccc3c(Br)cccc23)c1 was read as PLK1 PBD inh 0%, USP2a block 0%, PI5P4K alpha inh -2, USP1-UAF1 inh -24% and WRN helicase inh -1%.
`CC(=O)CSc1nc2ccccc2s1` gave PLK1 PBD inh 27µM*, USP2a block 0%, PI5P4K alpha inh -11, USP1-UAF1 inh -1% and WRN helicase inh 8%.
Screening Cc1cc(SCC(=O)N/N=C/c2ccc(O)c(O)c2)nc2ccccc12 returned PLK1 PBD inh -11%, USP2a block -1%, PI5P4K alpha inh inconclusive, USP1-UAF1 inh -23% and WRN helicase inh 79µM*.
O=C(O)C1CCC(NSc2ccccc2[N+](=O)[O-])CC1 (centres undefined) was read as PLK1 PBD inh 2.4µM*, USP2a block 4%, PI5P4K alpha inh -15, USP1-UAF1 inh -10% and WRN helicase inh 18%.
`CC1(C)CC(=O)C(=Cc2cn(CCC#N)nc2-c2ccc(Cl)cc2)C(=O)C1` gave PLK1 PBD inh 2.4µM*, USP2a block 6%, PI5P4K alpha inh inconclusive, USP1-UAF1 inh -14% and WRN helicase inh -6%.
O=c1c2ccccc2sn1-c1cc(S(=O)(=O)N2CCOCC2)ccc1N1CCCC1 was read as PLK1 PBD inh 3µM*, USP2a block 4%, USP1-UAF1 inh -13% and WRN helicase inh -24%.
CCN(CC)S(=O)(=O)c1cccc(C(=O)NC(C(=O)Nc2nnc(C3CC3)s2)C(C)C)c1 (centres undefined) was read as PLK1 PBD inh 27µM*, USP2a block -12%, PI5P4K alpha inh 2, USP1-UAF1 inh -6% and WRN helicase inh -12%.
Screening CCCCOc1ccc(C2C(=O)N(C3CCCCC3)CC(=O)N2C2CCCCC2)cc1 (centres undefined) returned USP1-UAF1 inh 6%.
`Cn1cc(Br)c(C(=O)Nc2sc3c(c2C(N)=O)CCC3)n1` gave PLK1 PBD inh 24µM*, USP2a block 1%, PI5P4K alpha inh inconclusive, USP1-UAF1 inh -16% and WRN helicase inh inconclusive.
Screening CC(C)CC1C(C#N)=C(N)Oc2n[nH]c(-c3ccccc3)c21 (centres undefined) returned PLK1 PBD inh -10%, USP2a block 8%, PI5P4K alpha inh -57*, USP1-UAF1 inh -23% and WRN helicase inh -14%.
CCOc1ccc(N(C)S(=O)(=O)c2ccc3c(c2)C(C)(C)C(=O)N3C)cc1 was read as USP1-UAF1 inh -16%.
CCc1nn(CC(=O)NC(C)CCc2ccccc2)c(=O)c2cc3occc3n12 (centres undefined) was read as PLK1 PBD inh 24µM*, USP2a block 3%, PI5P4K alpha inh -6, USP1-UAF1 inh -26% and WRN helicase inh 2%.
For Oc1c(C(c2ccccc2)N2CCCCC2)ccc2ccccc12 (centres undefined) the results were PLK1 PBD inh 3µM*, PI5P4K alpha inh inconclusive, USP1-UAF1 inh -19% and WRN helicase inh -2%.
CCOc1ccc(S(=O)(=O)N(C)CC(=O)NCc2ccco2)cc1 was read as PLK1 PBD inh -4%, USP2a block 0%, PI5P4K alpha inh 4, USP1-UAF1 inh -9% and WRN helicase inh 8%.
Screening CCCC(C)NC(=O)CSc1nc(-c2ccccc2)cn1N (centres undefined) returned PLK1 PBD inh 27µM*, USP2a block 1%, PI5P4K alpha inh -12, USP1-UAF1 inh -12% and WRN helicase inh 8%.
For CCNc1ccc(Br)cc(C(=O)/C=C/c2ccccc2Cl)c1=O the results were PLK1 PBD inh inconclusive, USP1-UAF1 inh 28µM* and WRN helicase inh inconclusive.
For COCC(=O)Nc1ccc(S(=O)(=O)NCC2CCCO2)cc1 (centres undefined) the results were PLK1 PBD inh -4%, USP2a block -1%, PI5P4K alpha inh 5, USP1-UAF1 inh -18% and WRN helicase inh -15%.
For O=c1c(/C=C(\O)c2ccccc2)nc2ccccc2n1-c1ccccc1 the results were PLK1 PBD inh inconclusive, USP2a block 1%, PI5P4K alpha inh 1, USP1-UAF1 inh inconclusive and WRN helicase inh 56µM*.
`O=C1NN(c2ccc(Br)cc2)C(=O)/C1=C\c1ccc(O)cc1O` gave PLK1 PBD inh 30µM*, USP2a block -8%, PI5P4K alpha inh inconclusive, USP1-UAF1 inh -13% and WRN helicase inh -19%.
For O=C(NCCOc1ccccc1Cl)C(=O)NCCOc1ccccc1Cl the results were PLK1 PBD inh -1%, USP2a block -1%, PI5P4K alpha inh 0, USP1-UAF1 inh -18% and WRN helicase inh 4%.
O=C(c1cccc(Cl)c1)N1c2ncnn2C2(CCCCC2)[C@@H]2CCCC[C@@H]21 was read as USP1-UAF1 inh -11%.
`COc1ccccc1NC(=O)C1=C(C)Nc2nnnn2C1c1ccc(C(F)(F)F)cc1` (centres undefined) gave USP1-UAF1 inh -12%.
For Cc1sc2ccccc2[n+]1CC(=O)c1ccccc1 the results were PLK1 PBD inh 21µM*, USP2a block -1%, PI5P4K alpha inh -15, USP1-UAF1 inh -22% and WRN helicase inh 11%.
Screening Cc1cc(C)c2c(=O)n(CC(=O)Nc3cccc(Cl)c3C)sc2n1 returned PLK1 PBD inh 2.7µM*, USP2a block -1%, PI5P4K alpha inh -87*, USP1-UAF1 inh -9% and WRN helicase inh 2%.
